In the library only some 2.2% were active in any assay of this set; here they are far more common.
CF NFkB block – inhibitors of cystic fibrosis induced NF-kB | KKLEB NF-kB-GFP reporter, PAF-induced, GFP fluorescence overnight | inhibition, % at 5 µM | 0.86% of 360,000 active | AID 588850;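 active = at least 50% inhibition at 5 µM, scaled per plate between neutral and stimulator controls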;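 also: PAF is a Pseudomonas aeruginosa culture filtrate used as stimulus; plate controls were PAF-stimulated DMSO wells for no effect and unstimulated DMSO wells for full effect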
iPSC survival up – hiPSC single-cell survival enhancement | ATPlite luminescence; 100% = ROCK inhibitor wells, 0% = DMSO | survival enhancement, % at 20 µM | 0.044% of 360,000 active; in the data active = survival enhancement above about 18%;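 also: cells exposed to compounds for 16 hours before the ATP read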
HIF-2a inh – HIF-2a inhibition; inhibition, % at 18.8 µM; 786-0 RCC cells HIF-2a reporter, luciferase luminescence, overnight; AID 624352; 0.72% of 360,000 active;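 active = inhibition of the luminescence signal of 40% or more relative to plate controls, in a single-dose primary screen at 18.75 µM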
PPC-1+TRAIL kill – compounds killing PPC-1 cancer cells with TRAIL present (potentiator screen, no TRAIL-free arm); cell killing (% activity), % at 4 µM or 5 µM; 0.41% of 220,000 active; PPC-1 cells + TRAIL, ATPLite viability luminescence; AID 1443;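 active = cell killing above 50% in the first pass at 4 µM, then a duplicate retest at 5 µM averaging 50% or more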;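 also: plate controls were cells with TRAIL plus DMSO for no effect and medium-only wells lacking cells for full effect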
KKLEB tox – counter-screen for CF NF-kB inhibitors: cytotoxicity; activity change (cytotoxicity), % at 5 µM; 0.36% of 360,000 active; KKLEB CF airway cells viability, ATPlite luminescence, overnight; hits give low values; cells stimulated with P. aeruginosa culture filtrate;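 active = corrected activity change at or below -50% at 5 µM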
C8 TRAIL sens – caspase-8 TRAIL sensitization; NB7+C8 cells + TRAIL, ATPlite viability luminescence; inhibition (viability loss, TRAIL sensitization), % at 10 µM; 1% of 360,000 active;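 active = compounds causing at least 50% loss of cell viability in the single-dose screen, relative to plate controls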
CF NFkB inh conf – CF NF-kB inhibition confirmation, single concentration | shares compounds with CF NFkB block | KKLEB CF airway cells, PAF-induced NF-kB-GFP fluorescence, overnight | inhibition, % at 5 µM | 64% of 1,300 active | AID 602472; in the data active = inhibition above about 40%;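 also: stimulus PAF is a Pseudomonas aeruginosa filtrate and not platelet activating factor; plate controls were DMSO wells with stimulus for no effect and unstimulated DMSO wells for full effect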
Mdm2-MdmX confirm – Mdm2/MdmX (human) interaction inhibition, confirmed; shares compounds with HIF-2a inh; SaOS-2 split-luciferase Mdm2/MdmX complementation, luminescence; inhibition, % at 8 µM; 99% of 740 active;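 active = mean inhibition of the luminescence signal across two replicates at or above 26 percent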
Target sequence (O15151 whole entry, looked up): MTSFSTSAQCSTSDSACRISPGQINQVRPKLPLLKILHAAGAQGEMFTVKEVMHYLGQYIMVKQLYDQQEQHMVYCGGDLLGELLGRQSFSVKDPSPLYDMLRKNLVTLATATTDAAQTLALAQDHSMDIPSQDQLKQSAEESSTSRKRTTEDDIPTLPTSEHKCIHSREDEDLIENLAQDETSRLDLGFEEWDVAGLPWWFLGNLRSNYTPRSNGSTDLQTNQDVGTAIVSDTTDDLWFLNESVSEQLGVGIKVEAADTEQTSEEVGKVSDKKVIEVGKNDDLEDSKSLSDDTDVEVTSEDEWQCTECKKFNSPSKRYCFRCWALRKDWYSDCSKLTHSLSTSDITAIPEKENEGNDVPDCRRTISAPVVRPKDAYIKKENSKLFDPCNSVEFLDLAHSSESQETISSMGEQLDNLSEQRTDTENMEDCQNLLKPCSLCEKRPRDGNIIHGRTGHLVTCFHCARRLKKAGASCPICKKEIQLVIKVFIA
Target sequence (Q00987 whole entry, looked up): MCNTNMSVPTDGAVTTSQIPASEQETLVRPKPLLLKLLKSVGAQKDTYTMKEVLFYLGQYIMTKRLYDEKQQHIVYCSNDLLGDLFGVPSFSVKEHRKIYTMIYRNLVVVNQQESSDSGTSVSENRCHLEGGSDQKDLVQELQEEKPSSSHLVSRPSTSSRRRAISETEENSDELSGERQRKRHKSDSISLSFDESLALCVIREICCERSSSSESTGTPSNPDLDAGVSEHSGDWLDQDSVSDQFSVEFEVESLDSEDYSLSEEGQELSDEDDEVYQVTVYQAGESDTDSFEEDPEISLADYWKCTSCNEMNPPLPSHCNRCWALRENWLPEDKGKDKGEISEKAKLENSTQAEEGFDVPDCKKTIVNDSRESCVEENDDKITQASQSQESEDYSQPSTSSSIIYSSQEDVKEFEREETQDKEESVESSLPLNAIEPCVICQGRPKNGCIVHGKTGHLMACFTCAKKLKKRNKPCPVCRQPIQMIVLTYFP
HIF-2a inh conf – confirmation of HIF-2a inhibitors | 786-0 RCC cells, HIF-2a luciferase reporter luminescence, overnight | 56% of 1,800 active | shares compounds with HIF-2a inh | inhibition, % at 18.8 µM;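 active = mean inhibition across four replicates of at least 40 percent at the single tested concentration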
HIF-1a counter – HIF-1a inhibition counter-screen for HIF-2a hits; shares compounds with HIF-2a inh; MiaPaCa-2 HIF-1a luciferase reporter, desferoxamine, overnight; inhibition, % at 18.8 µM; 72% of 1,800 active; AID 651589;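 active = mean inhibition of the reporter signal across four replicates at the single tested dose of 50% or more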
* marks the source's active call; other numbers are inactive results; . = no result shown.

SMILES	CF NFkB block	iPSC survival up	HIF-2a inh	PPC-1+TRAIL kill	KKLEB tox	C8 TRAIL sens	HIF-2a inh conf	HIF-1a counter	others
Cc1cccc2c(C(=O)N3CCN(c4ccccn4)CC3)cc(-c3cccc(Br)c3)nc12	11	0	13	.	1	20	.	.
COC(=O)c1cc(=O)n(Cc2ccc(OC)c(OC)c2)c(=Nc2ccc(F)cc2)s1	54*	1	70*	16	-21	16	68*	102*	CF NFkB inh conf=-86
CC(C)CCNC(=O)CN(C(=O)CCC(=O)Nc1nccs1)c1ccc2c(c1)OCCO2	5	-1	26	.	2	-6	.	.
CC12CCC(C(=O)Nc3ccc4c(c3)OCCO4)(OC1=O)C2(C)C (configuration not stated)	-13	-2	42*	-7	3	4	32	50*
CCOc1ccc(Nc2ncnc3ccc([N+](=O)[O-])cc23)cc1	75*	0	15	8	-14	15	.	.	CF NFkB inh conf=87*;Mdm2-MdmX confirm=87*
CCOC(=O)C1CCCN(C(=O)c2ccc(F)c(Cl)c2)CC1 (configuration not stated)	2	6	5	.	-4	-4	.	.
C=C1C(=O)[C@@]23[C@H](O)C[C@@H]4C(C)(C)CC[C@H](O)[C@]4(C)[C@@H]2C[C@H](O)[C@@H]1[C@H]3O	68*	-5	41*	-3	20	6	37	91*	CF NFkB inh conf=56*
CC1=C/C(=N\OS(=O)(=O)c2ccccc2)C(C)=CC1=O	-7	-5	65*	12	-13	-4	.	.	Mdm2-MdmX confirm=103*
O=C(c1ccc(S(=O)(=O)c2ccc(F)cc2)c([N+](=O)[O-])c1)N1CCCCCC1	54*	-4	53*	9	-21	32	3	49	CF NFkB inh conf=39
CCOC(=O)C(C)(C)N(Cc1ccc(C)cc1)S(=O)(=O)c1ccc(Cl)c([N+](=O)[O-])c1	-2	-3	61*	42	6	40	23	105*
Cc1ccc(C(=O)N2CCN(c3ccc(NC(=O)c4ccc5c(c4)OCCO5)cc3)CC2)cc1	15	-1	13	.	-11	35	.	.
CCOC(=O)N1CCC(NC(=O)CS(=O)Cc2nc(-c3ccccc3C)oc2C)CC1 (configuration not stated)	21	0	8	.	7	9	.	.
N/C(CS(=O)(=O)c1ccccn1)=N\OC(=O)c1ccc(Cl)cc1	7	0	-67	0	0	19	.	.
COCCNC(=O)c1cc(-c2ccccc2C)nn1CC1CC(c2cccnc2)=NO1 (configuration not stated)	-30	7	16	.	-2	3	.	.
c1cncc(CNc2ncnc3ccc(-c4ccoc4)cc23)c1	80*	1	11	.	0	17	.	.	CF NFkB inh conf=88*;Mdm2-MdmX confirm=87*
O=C(NCC(=O)N(c1ccccc1F)C(C(=O)NC1CCCC1)c1cccnc1)c1ccco1 (configuration not stated)	-4	0	20	.	6	-4	.	.
O=C(/C=C/c1ccc(Br)cc1)c1ccc(NC2=NCCCS2)cc1	56*	-4	67*	36	-11	25	-27	107*	CF NFkB inh conf=-13
Cc1c(C)c2ccc(OC(C)C(=O)NCCc3c[nH]c4ccccc34)cc2oc1=O (configuration not stated)	-14	1	-16	.	-4	-8	.	.
C[C@H]1CN([C@@H](C)CO)C(=O)CCCn2cc(nn2)CO[C@@H]1CN(C)C(=O)c1ccncc1	-5	-1	14	.	-10	0	.	.
Cc1noc2ncnc(Sc3c(Cl)cccc3Cl)c12	16	-4	43*	24	6	10	23	95*
C=CCOc1ccccc1C(=O)/C=C1/C(=O)Nc2ccccc21	92*	0	80*	.	-49	12	32	55*	CF NFkB inh conf=37
COc1ccc2[nH]c3c(c2c1)CCN1C(=O)C(CC(=O)NCCN2CCOCC2)C[C@H](C(=O)N2CCOCC2)[C@@]31C (some centres not stated)	-30	3	3	.	21	-15	.	.
C/C(=N\Nc1cccc2cccnc12)c1ccccc1O	-3	-4	-245	37	-27	40	.	.
CN(C(=O)COC(=O)c1cccc(S(=O)(=O)N2CCCCC2)c1)C1CCS(=O)(=O)C1 (configuration not stated)	-4	2	1	.	0	7	.	.
CC(C)O/C(=N\S(=O)(=O)c1ccc(Cl)cc1)c1ccccc1	14	-1	3	14	12	-5	.	.
SMILES	CF NFkB block	iPSC survival up	HIF-2a inh	PPC-1+TRAIL kill	KKLEB tox	C8 TRAIL sens	HIF-2a inh conf	HIF-1a counter	others
O=C(/C=C/c1ccccc1)CC(O)(c1ccccc1)C(F)(F)F (configuration not stated)	53*	-2	73*	0	-58*	9	44*	104*
COc1cccc(-c2ccc3ncnc(NCc4ccc5c(c4)OCO5)c3c2)c1	80*	0	-35	.	-6	2	.	.	CF NFkB inh conf=81*;Mdm2-MdmX confirm=85*
Cc1ccc(-c2nc(N3CCN(C)CC3)c3ccccc3n2)cc1	34	0	-31	.	-17	16	.	.
CC(Sc1nncn1C)C(=O)Nc1ccc(N2CCCCC2)cc1 (configuration not stated)	16	0	-22	.	2	7	.	.
CC(C)N=C(NS(=O)(=O)c1ccccc1)C(Cl)(Cl)Cl	60*	-2	84*	18	-19	-13	57*	35	CF NFkB inh conf=45*
O=[N+]([O-])C1C(c2ccccc2)C12c1ccccc1-c1ccccc12 (configuration not stated)	68*	-2	49*	.	-32	30	43*	-11	CF NFkB inh conf=46*
Cc1cccc(/C=C(\c2nc3ccccc3[nH]2)S(=O)(=O)c2ccccc2)c1	55*	-4	88*	9	-25	-21	92*	105*	CF NFkB inh conf=-179
C=C1C(=O)O[C@H]2C[C@H]1[C@@H](OC(C)=O)C/C(C)=C/CC/C(C)=C\CC[C@]2(C)O	77*	-3	94*	.	-16	35	96*	105*	CF NFkB inh conf=65*
Cc1ccc(S(=O)(=O)N2CCC[C@H]2C(=O)OCC(=O)Nc2ccc3c(c2)OCO3)cc1	7	-2	11	.	-6	3	.	.
CC(=O)Nc1nc(-c2ccc3c(c2)CC(C)N3C(=O)C2CC2)c(C)s1 (configuration not stated)	-36	0	-119	.	12	1	.	.	Mdm2-MdmX confirm=99*
COc1ccc2c(COC(=O)[C@@H]3CCCN3S(=O)(=O)c3ccc(Cl)cc3)cc(=O)oc2c1	-4	0	3	.	-4	-1	.	.

Screening results: PubChem BioAssay, Sanford-Burnham Center for Chemical Genomics
